Mito fusion act = blocks mitochondrial division or promotes mitochondrial fusion; S. cerevisiae fusion-defective mutant growth rescue, CellTiterGlo 48 h; AID 485298; 320,000 compounds, 0.23% hits; Potency, µM (series often up to 46.1 µM), for inactives: at the top dose growth rescue (activation), usual class: activators; note: % of control where 0% means no effect; nearly all actives have a fitted effect of over 45% in size
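S. cerevisiae fusion-defective temperature-sensitive mutants (e.g. fzo1-1, mgm1-5) grown 48 h at 37C in YPEG (ethanol/glycerol non-fermentable) medium with 23 nl compound per well; growth rescue read as CellTiterGlo luminescence.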
TDP43 rescue = inhibitors of TDP-43 toxicity in yeast; 410,000 compounds, 1.8% hits; AID 652104; Potency, µM (highest dose often 46.1 µM), for the others: at the top dose growth rescue (activation), usual class: activators; TDP-43 expressing yeast growth rescue, BacTiter-Glo, 24 h; note: % of control where 0% means no effect; nearly all actives have a fitted effect of over 50% in size
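In this qHTS, compounds that restore growth of yeast expressing TDP-43 appear as activators. Cells (OD600=0.02, galactose medium, raffinose-pregrown) are incubated with compound 24 hr at 30 deg C and growth is quantified by BacTiter-Glo.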
aSyn rescue = alpha-synuclein toxicity inhibition in yeast | Yeast expressing alpha-synuclein, growth rescue, BacTiter-Glo, 24 h | Potency, µM (highest dose often 46.1 µM), inactives show at the top dose growth rescue (activation), usual class: activators | 370,000 compounds, 0.14% hits; note: % of control where 0% means no effect; nearly all actives have a fitted effect of over 65% in size
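Screening used galactose-induced yeast with toxic alpha-synuclein levels, exposed to compound for 24 hr at 30 deg C. Cell growth, read with BacTiter-Glo luminescence, gave the measured signal.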
A-T KAP1 phos = candidate therapy for ataxia-telangiectasia. Potency, µM (titrated, usually from 57.5 µM), inactives show top-dose activation, usual class: activators. AID 485349. F2112 A-T fibroblasts, KAP-1 phosphorylation AlphaLISA; neocarzinostatin DNA damage 30 min before lysis. 320,000 compounds, 0.19% hits; note: % of control where 0% means no effect; nearly all actives have a fitted effect of over 45% in size
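hTERT-immortalized A-T patient fibroblasts (F2112), 500 cells/well in OPTI-MEM, 1% FBS, got compounds for 60 min, then NCS for 30 min at 37C. Lysates were then assayed for phospho-KAP-1 by AlphaLISA (anti-pKAP1 donor, anti-KAP1 acceptor beads), 6 hr at 25C.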
Glioma ERSR ind = ER stress response induction in glioma. 420,000 compounds, 0.02% hits. U87-MG GRP78 promoter luciferase reporter, 16 h. AID 602332. Potency, µM, for the others: top-dose activation, most hits filed as activators; note: series mostly up to about 76 µM; % of control where 0% means no effect; nearly all actives have a fitted effect of over 35% in size
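Stably transfected U87-MG glioma cells carrying a GRP78-based luciferase sensor; 16 h compound incubation. Luminescence end-point read 10 min after Bright-Glo addition at room temperature.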
Abeta yeast res = A-beta toxicity reversal in yeast; 410,000 compounds, 0.063% hits; yeast expressing A-beta42, growth rescue, OD600, 48 h; response scale: 0% DMSO, 100% iron-clioquinol control; Potency, µM (highest dose often 46.1 µM), usual class: activators; note: nearly all actives have a fitted effect of over 55% in size
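Yeast A-beta toxicity model in growth medium with pinned compounds, 48 h at 30 C; growth read as absorbance at 600 nm. Normalized to FeCl3/clioquinol equimolar mix (positive) and DMSO (negative).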
An asterisk follows results filed as active; i = inactive; u = inconclusive; x = no result shown; [ ] = another dose, or the depositor's remark. In the library only some 2.1% were active in any assay of this set; here they are far more common. Calls come from the whole dose curve; as a rule, active = well fitted curve in the direction sought with a large enough effect; inconclusive = small, poorly fitted or top-dose-only effect, or another doubt; inactive = no such curve, though single readings can be large; an effect the other way counts as inactive or inconclusive. Potency is the fitted concentration of half-maximal effect.

SMILES	Mito fusion act	TDP43 rescue	aSyn rescue	A-T KAP1 phos	Glioma ERSR ind	Abeta yeast res
CC1(C(=O)Nc2ccc(Cl)c(Cl)c2)CCN1Cc1ccccc1OC(F)F (configuration not stated)	x	22µM*	-36%	x	-2%	i
O=C(Nc1nc(-c2cccs2)c(-c2ccccc2)s1)c1ccco1	25%	13µM*	-24%	29%	4%	i
COc1ccc(CN2C(=O)COc3ccccc32)cc1	4%	u	0%	19%	-2%	i
CC1=C(C)CC2C(C1)C(=O)c1ccc(Br)cc1S2(=O)=O (configuration not stated)	0%	5µM*	-3%	-6%	-2%	i
Cc1ccc2nc(NCCCO)nc(-c3ccccc3)c2c1	-4%	24%	4%	x	-1%	i
C(=N\NC1=Nc2cccc3cccc1c23)/c1ccccn1	-5%	20µM*	0%	-19%	4%	u
Cn1cnc([N+](=O)[O-])c1S(=O)(=O)c1cccc(Cl)c1	-23%	13µM*	4%	0%	-16%	i
C[C@@H](Nc1nc(Cl)nc2nc[nH]c12)c1ccccc1	x	x	-2%	x	-6%	x
COc1ccc(-c2noc(CSc3nnc(Cc4ccccc4)n3-c3cccc(C)c3)n2)cc1	x	3%	x	x	0%	i
O=C(CSC1=Nc2ccccc2C2=NC(Cc3ccccc3)C(=O)N12)Nc1ccccc1C(F)(F)F (configuration not stated)	x	11%	x	x	-2%	i
COc1ccc2nc3c(cc2c1)c(NC(=O)c1cccs1)nn3CC(C)C	5%	25µM*	2%	28%	3%	i
COc1ccc(NC(=O)c2cccc3c(-c4cccnc4)coc23)cc1	x	10µM*	12%	x	-1%	i
COc1ccc(C=C(C#N)C(=O)c2ccccc2)cc1	x	5%	-1%	x	x	i
Cc1ccccc1N1C(=O)c2ccccc2C1O (configuration not stated)	4%	2%	7%	40µM*	-2%	i
CC(C)CCC[C@@H](C)[C@@H]1CC[C@H]2C3=CC=C4CC(O)CC[C@]4(C)[C@H]3CC[C@@]21C (some centres not stated)	x	x	x	x	9%	x
Cc1ccnc(Nc2nc(-c3c(C)nc4sccn34)cs2)c1	-1%	7.1µM*	x	1%	8%	i
Cc1ccc2c(c1)-c1c(c(C(=O)NCCc3ccccc3)nn1C)CS2	x	-12%	x	x	-3%	i
CCc1c(-c2n[nH]c(=S)n2Cc2ccccc2)csc1C	4%	11µM*	-4%	15%	-4%	i
CCN(C(=O)CSc1nc2ccccc2n1CC(=O)NCc1ccc(OC)cc1)c1ccccc1	x	2%	x	x	0%	i
S=c1[nH]nc(-c2cnccn2)n1-c1ccccc1	2%	7%	3%	-4%	-3%	i
COc1ccc(NC(=O)Nc2nnc(N(C)C3CCCCC3)s2)c(OC)c1	x	0%	x	x	8%	i
Cc1ccc(Nc2nc(N)c([N+](=O)[O-])c(N3CCOCC3)n2)cc1C	-29%	18µM*	9%	-7%	-1%	u
COC(=O)c1cc(Cl)cc2c(C)c(C3(O)CCCCC3)[nH]c12	0%	35µM*	u	10%	-2%	i
Cc1cccc(/C(N)=N/OC(=O)N2c3ccccc3Sc3ccccc32)c1	-7%	u	-64%	-2%	3%	i
Cc1ccc(Cc2cnc(NC(=O)c3ccc4c(c3)CC(c3ccccc3)OC4=O)s2)cc1 (configuration not stated)	x	11%	x	x	-1%	i
SMILES	Mito fusion act	TDP43 rescue	aSyn rescue	A-T KAP1 phos	Glioma ERSR ind	Abeta yeast res
Cc1cnc(C)c(-c2cc(F)cc3c2OC(CNC(=O)C2CCOC2)C3)n1 (configuration not stated)	x	x	x	x	-2%	x
CCOC(=O)c1cnc(-n2cc(C)cn2)nc1Nc1ccccc1OCC	-9%	20µM*	-15%	5%	-3%	i
COc1ccc(O)c(CN2CCCN(c3nc(C)c4cc(C)c(C)cc4n3)CC2)c1	x	x	x	x	-1%	x
CC(=O)C1(O)C(C)CC2C3CC=C4CC(O)CCC4(C)C3CCC21C (configuration not stated)	x	-10%	16%	x	-2%	i
CC1CCN(S(=O)(=O)c2ccc(C(=O)Nc3nnc(C4CC4)o3)cc2)CC1	4%	u	18µM*	-1%	-6%	13µM*
COc1ccc(-c2noc(CSc3nnc(Cc4ccccc4)n3-c3ccc(F)cc3)n2)cc1	x	35µM*	x	x	-5%	i
O=C(Nc1ccccn1)C1CCN(S(=O)(=O)c2ccc3ccccc3c2)CC1	2%	11µM*	8%	2%	0%	i
Cc1ccccc1-c1nc(CS(=O)(=O)CC(=O)N2CCN(c3ccccc3)CC2)c(C)o1	x	13µM*	x	x	-1%	i
CC1=C(C(=O)OCc2ccccc2)C(c2ccccc2Cl)NC(=O)N1CCCCCC(=O)O (configuration not stated)	1%	35µM*	-3%	-3%	0%	i
Cc1ccc2c(c1)C(=O)CC(O)(C(F)(F)F)O2 (configuration not stated)	-5%	13%	-2%	3.5µM*	-3%	i
O=C(C(=O)N1CCC(Cc2ccccc2)CC1)c1cccc(Br)c1	x	-9%	4%	x	x	i
COc1cccc(CN2CCC3(CCC(CNC(=O)c4cc(C)nn4C)O3)CC2)c1OC (configuration not stated)	x	x	x	x	-5%	x
CCCCN(C)C(=O)c1sc(=O)n(Cc2cc(Cl)ccc2OC)c1C	x	u	10%	x	-2%	i
Cc1ccc(C2CC2C(=O)NNC(=S)Nc2cccc(Cl)c2)cc1 (configuration not stated)	10%	14µM*	-2%	3%	-7%	i
O=c1cc2c(nn1Cc1ccccc1)-c1ccccc1CC2	2%	19%	6%	15%	1%	i
Clc1ccc(-c2cc3ccccc3nc2N2CCOCC2)cc1	6%	18µM*	10%	2%	-3%	i
O=C(OCC(=O)N1CCc2ccccc2C1)c1ccc(Cl)c([N+](=O)[O-])c1	4%	-18%	u	-4%	u	i
COc1ccc2nc(N(Cc3cccnc3)C(=O)Cc3ccccc3)sc2c1	x	32µM*	x	x	-1%	i
CCOC(=O)c1ccc(NC(=O)c2ccccc2N(C)S(=O)(=O)c2ccccc2)cc1	20%	35µM*	6%	2%	-6%	i
O=C(COc1ccccc1)OCC(=O)c1ccc(O)cc1O	-1%	25%	4%	-2%	0%	13µM*
CC1(c2nnc(-c3ccc(Cl)cc3)o2)CC(c2c(Cl)cccc2Cl)=NO1 (configuration not stated)	28%	24%	-3%	5%	-2%	i
O=C(Nc1ccccc1C(=O)Nc1ccc(Br)cn1)c1ccccc1Cl	u	20µM*	2%[1.84 µM]	-1%	7%	i
CCn1c(-c2ccccc2F)nc2cc(C(=O)NC(c3ccccn3)C(F)(F)F)cc(NC(C)=O)c21 (configuration not stated)	x	x	x	x	-5%	x
CC(C)(C)c1cc(NS(=O)(=O)c2ccc(Br)s2)no1	7%	22µM*	-15%	-5%	-3%	i

Screens from PubChem BioAssay.
